Tb PYK inh = inhibitors of Trypanosoma brucei pyruvate kinase. Q57TT1. TbPYK enzyme, Kinase-Glo Plus ATP luminescence, 45 min. Potency, µM (titrated, usually from 76.8 µM), for the others: top-dose activity, negative = inhibition, actives largely listed as inhibitors. 0.12% of 410,000 active. AID 624173; note: potency is the fitted concentration of half-maximal effect; % is set by controls: 0 for no effect and ±100 for the full control effect; nearly all actives have a fitted effect of over 50% in size
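TbPYK + substrate in 50 mM TEA pH 7.2, 100 mM KCl, 10 mM MgCl2, 0.05% BSA, 0.01% Tween-20; cpd pinned; ADP 130 uM final; 45 min RT; Kinase-Glo Plus 10 min; luminescence endpoint.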
FBPA Giardia inh = Giardia lamblia aldolase inhibition. A8B2U2. purified Giardia FBPA. Potency, µM (series often up to 59.6 µM), inactives show at the top dose activity, negative = inhibition, hits mostly inhibitors. 0.71% of 290,000 active. AID 2451; note: potency is the fitted concentration of half-maximal effect; % is set by controls: 0 for no effect and ±100 for the full control effect; nearly all actives have a fitted effect of over 55% in size
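Giardia FBPA (40 nM reagent) was preincubated 10 min at RT with compound (up to 57.5 uM final), then substrate plus GAPDH/TPI/NAD/arsenate coupling system with diaphorase/resazurin was added; resorufin fluorescence (525/598 nm) was read after 20 min.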
LmPK inhibitor = inhibitors of Leishmania mexicana pyruvate kinase; Potency, µM (titrated, usually from 57.5 µM), for the others: top-dose activity change, negative = inhibition, actives largely listed as inhibitors; 0.37% of 290,000 active; AID 1721; purified LmPK, Kinase-Glo ATP luminescence, 1 h; Q27686; note: potency is the fitted concentration of half-maximal effect; % is set by controls: 0 for no effect and ±100 for the full control effect
Target sequence (Q27686 whole entry, looked up): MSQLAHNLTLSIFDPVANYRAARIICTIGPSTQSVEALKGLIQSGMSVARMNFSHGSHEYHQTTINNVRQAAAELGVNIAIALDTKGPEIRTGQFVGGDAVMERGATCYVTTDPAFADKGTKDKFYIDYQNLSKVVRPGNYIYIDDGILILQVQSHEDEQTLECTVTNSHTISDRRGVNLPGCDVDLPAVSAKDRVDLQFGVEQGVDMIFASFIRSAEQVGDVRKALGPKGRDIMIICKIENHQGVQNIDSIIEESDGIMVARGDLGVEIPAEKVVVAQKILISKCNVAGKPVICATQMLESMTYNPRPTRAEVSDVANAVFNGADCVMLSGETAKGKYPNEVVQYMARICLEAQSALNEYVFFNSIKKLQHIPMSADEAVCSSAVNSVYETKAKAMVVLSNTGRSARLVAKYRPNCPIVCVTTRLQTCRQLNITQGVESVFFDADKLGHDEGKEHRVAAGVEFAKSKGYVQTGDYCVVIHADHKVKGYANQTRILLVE
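ATP generated from ADP (0.1 mM) and PEP (0.5 mM) by 0.1 nM LmPK over 1 h at room temperature (pH 7.2 imidazole buffer) was detected by coupled luciferase luminescence. Values were normalized to uninhibited and no-enzyme wells.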
Sm TGR block = inhibitors of Schistosoma mansoni thioredoxin glutathione reductase. Potency, µM (highest dose often 114 µM), without a hit: at the top dose activity change, negative = inhibition, actives largely listed as inhibitors. purified TGR, DTNB reduction, TNB absorbance 405 nm. 3% of 360,000 active. Q962Y6; note: potency is the fitted concentration of half-maximal effect; % is set by controls: 0 for no effect and ±100 for the full control effect; nearly all actives have a fitted effect of over 60% in size
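Kinetic colorimetric format: TGR-catalysed, NADPH-driven DTNB reduction monitored via TNB absorbance. Enzyme dispensed at 20 nM; compound exposure 15 min at room temperature before reaction start.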
Cycloheximide cs = counter-screen for Shiga toxin inhibitors: cycloheximide protein synthesis inhibition. cell reporter, cycloheximide protein synthesis inhibition counterscreen. max response, %. 12% of 300,000 active. AID 2314; in the data active = max response mostly above about 13%, no sharp cut-off; inactive = mostly below about 14%; note: read at 38.3 µM for the half of the compounds with a filed dose; 0% is about no effect
Shiga inhibitor = blocks Shiga toxin action in Vero cells. 9.2% of 290,000 active. Vero cells, Shiga toxin protein synthesis inhibition reporter. inhibition, % at 38.7 µM; in the data active = inhibition mostly above about 28%, no sharp cut-off; inactive = mostly below about 43%; note: 0% is about no effect
Numbers without * were called inactive; ? = inconclusive; . = not tested or not shown. The full list was thinned out, with hits kept by preference. Unless noted, calls come from the whole dose curve; as a rule, active = well fitted curve in the direction sought with a large enough effect; inconclusive = small, poorly fitted or top-dose-only effect, or another doubt; inactive = no such curve, though single readings can be large; an effect the other way counts as inactive or inconclusive.

SMILES	Tb PYK inh	FBPA Giardia inh	LmPK inhibitor	Sm TGR block	Cycloheximide cs	Shiga inhibitor
O=C(COc1ccc(Cl)cc1)N(Cc1ccccc1)c1nc(-c2ccccc2)cs1	-15.1%	4.5%	2.0%	9.7%	-3.5	15.6
O=C(Nc1ccc2c(c1)OCCO2)C(=S)NCc1ccccc1	-0.7%	-4.7%	-3.9%	10.7%	49.3*	81.8*
Nc1ccc(C(=O)N/N=C\c2ccc(OC(=O)c3ccccc3Cl)cc2)cc1	2.3%	-5.7%	9.2%	-2.4%	37.6*	21.1
CCc1ccccc1NC(=O)C1CCN(S(C)(=O)=O)CC1	-1.2%	.	.	.	.	.
Cc1cc(C(=O)N/N=C/c2ccncc2)c(C)o1	-0.4%	3.6%	?	2.2%	11.1	17.1
Cc1nn(-c2ccccc2)c2c1cc1c(=O)n(C)c(=O)nc-1n2-c1cccc(Cl)c1	-2.9%	.	.	2.7%	.	.
N/C(=N\OC(=O)CCc1ccccc1)c1ccc(Br)cc1	2.0%	-0.4%	-5.3%	9.0%	38.0*	71.1*
C/C(=N\Nc1nc(C)c(C)s1)c1ccc([N+](=O)[O-])cc1	-2.5%	-20.5%	-4.1%	22.4µM*	-4.7	18.8
O=C(NCCCN1CCN(c2ccccc2F)CC1)c1ccc2nc(CCc3ccccc3)oc2c1	-3.1%	.	.	?	.	.
Cc1ccn(C(=O)c2ccc(NC(=O)CC(C)C)cc2)n1	4.1%	0.1%	3.3%	.	15.0*	34.7
CCNc1ncc2nc(-c3ccc(F)cc3)c(=O)n(C[C@H]3CCCO3)c2n1	.	-0.2%	.	.	.	.
COc1cc(C(=O)Nc2ccc3c(c2)OCCO3)ccc1OC(F)F	-3.8%	10.6%	?	-7.7%	33.5*	66.3*
COc1ccc(-c2noc(N(c3ccc(F)c(Cl)c3)c3nc(-c4ccc(OC)c(OC)c4)no3)n2)cc1OC	1.1%	.	.	-0.8%	.	.
O=C(/C=C/c1ccccc1)N(Cc1ccc(Cl)cc1)C1CCS(=O)(=O)C1 (stereo not drawn)	-3.4%	-1.1%	-3.3%	-0.4%	-0.5	1.9
CC(C)(O)C(=O)N/N=C\c1ccc(OC/C=C/c2ccccc2)cc1	5.9%	8.5%	2.1%	3.0%	32.3*	45.0
COc1ccc(-c2n[nH]c(=S)n2-c2ccc(C)cc2)cc1	?	0.8%	2µM*	-4.8%	-7.6	8.0
Cc1cc(OCCCn2c(CCNC(=O)C3CCCCC3)nc3ccccc32)ccc1Cl	-1.3%	.	.	-4.9%	-2.4	-2.5
COc1ccccc1OCC(=O)N/N=C/C=C/c1ccc([N+](=O)[O-])o1	-4.0%	-2.1%	-0.9%	44.7µM*	19.1*	13.0
O=C(NCc1ccccn1)c1cc(-c2ccccc2)nc2ccccc12	-3.6%	4.6%	-3.4%	0.9%	-1.8	-9.7
COc1ccccc1C1NC(=O)NC(C)=C1C(=O)OC1CCC(C)CC1 (stereo not drawn)	-8.9%	-3.8%	0.4%	-21.3%	-3.3	6.3
C=CCn1c(CNC(=O)c2ccco2)nnc1SCC(=O)N1c2ccccc2Sc2ccccc21	-14.7%	-2.2%	1.1%	35.5µM*	1.5	-10.5
CCc1ccc(NC(=O)CSc2nc(=O)n(Cc3ccncc3)c3c2CCC3)cc1	0.7%	.	.	10.1%	.	.
O=S(=O)(c1ccc(S(=O)(=O)N(Cc2ccccc2)Cc2ccco2)cc1)N1CCCC1	-0.9%	.	.	.	.	.
O=C(CSc1nccn1Cc1ccc(F)cc1)NCc1ccco1	-2.7%	.	.	-9.5%	.	.
CC1(C)C=C2C(=NN(c3ccccc3)C(N)=C2C#N)CO1	-15.9%	1.58µM*	-4.7%	-30.8%	-2.3	-8.1
SMILES	Tb PYK inh	FBPA Giardia inh	LmPK inhibitor	Sm TGR block	Cycloheximide cs	Shiga inhibitor
CCOC(=O)c1c(NCc2ccccc2)n[nH]c1C	-1.3%	-6.0%	-3.0%	-0.2%	-1.5	24.8
COc1cc(NC(=O)C2CC(c3c(F)cccc3Cl)=NO2)c(OC)cc1Cl (stereo not drawn)	-9.2%	0.7%	0.6%	-21.0%	-2.6	.
COc1cccc(CSc2nc3ccncc3[nH]2)c1	-4.6%	-7.1%	25.1µM*	24.4%	41.1*	50.4*
COc1ccc(NC(=O)CSc2ccc(C)cc2)cc1	-4.4%	-0.4%	1.0%	5.0%	32.9*	80.9*
Cc1ccc(S(=O)(=O)NCC(=O)NCC(=O)OCc2c(F)cccc2Cl)cc1	-3.8%	?	1.9%	?	13.1*	49.2
C=CCn1c(CNC(=O)c2ccco2)nnc1SCC(=O)c1ccc(F)cc1	-0.7%	-6.1%	0.3%	-2.7%	8.5	11.4
Cc1ccc(O)c(NC(=O)C2CC(c3c(F)cccc3Cl)=NO2)c1 (stereo not drawn)	.	6.6%	5.5%	-7.5%	11.9	27.7
N#CC1=C(C=Nc2ccccc2O)CCC1	1.7%	?	-4.7%	11.2%	-2.9	-5.1
COc1ccc(NC(=S)NC(=O)CC(C)C)c(OC)c1	-9.5%	-0.1%	-3.7%	39.8µM*	20.7*	50.4*
COc1ccc(-c2nc(CS(=O)CC(=O)NCc3ccc(Cl)cc3)c(C)o2)cc1OC (stereo not drawn)	-5.0%	5.1%	7.7%	44.7µM*	0.7	-8.8
O=C(O)Cc1csc(Nc2cccc(Cl)c2)n1	?	3.3%	-3.0%	-26.1%	15.6*	47.0
Cc1nn(-c2ccccc2)c2sc(C(=O)N3CCCCC3)cc12	7.3%	6.9%	0.2%	-0.2%	48.2*	113.9*
Cc1[nH]c2ccccc2c1CN1CCN(c2ccccn2)CC1	3.1%	0.1%	-0.4%	?	-2.2	11.2
COc1ccccc1OCc1nc(C#N)c(NCCCn2ccnc2)o1	1.2%	1.6%	2.0%	44.7µM*	9.7	16.1
Cc1ccc2c(CC(=O)N3CCN(c4cccc(Cl)c4)CC3)coc2c1	-1.9%	.	.	1.1%	.	.
O=C(CCCn1c(=O)c2cccn2c2cccnc21)Nc1ccccc1C(F)(F)F	-1.8%	.	.	-2.4%	.	.
CCCCc1nn2c(=O)cc(COC(=O)c3cccs3)nc2s1	-6.1%	.	.	1.7%	.	.
Cn1c(-c2ccccc2)c(C(=O)CCl)c2ccccc21	-2.9%	-1.2%	3.3%	6.31µM*	11.6	-10.0
CN(CCO)c1ccc2c(c1)OC[C@@H](Cc1ccccc1)NS2(=O)=O	-1.6%	.	.	.	.	.
COc1ccc(N/N=C(\C#N)C(=N)N2CCCCC2)cc1	-0.9%	-28.4%	1.0%	0.2%	42.8*	68.1*
CC(=O)Nc1c(C)nn(-c2ccccc2)c1N1CCC(C(=O)Nc2cccc(C(F)(F)F)c2)CC1	-1.5%	.	.	0.2%	.	.
CCc1cccc(NC(=O)CSC2=Nc3ccccc3N=C(c3ccc(F)cc3)C2)c1	2.2%	.	.	0.0%	.	.
c1ccc(Oc2nc(-c3ccccn3)nc3ccccc23)cc1	-4.8%	-6.7%	-5.2%	-12.7%	35.6*	34.7*
c1ccc(C(Cc2nc(-c3ccncc3)no2)c2ccccc2)cc1	-1.9%	-0.8%	6.3%	-0.5%	-2.0	-4.9
COCCNc1ccnc(-c2c(C)noc2C)n1	.	-2.2%	.	.	.	.
COc1ncc2nc(-c3ccc(Cl)cc3)c(=O)n(CCC#N)c2n1	.	6.4%	.	.	.	.
O=C1C([N+](=O)[O-])=C(O)c2cccc3cccc1c23	.	25.1µM*	-13.5%	39.8µM*	11.1*	8.5
